Luc counter = blocks Kinase-Glo luciferase, a counter-screen artifact; Kinase-Glo luciferase, ATP luminescence, 8 min; Potency, µM (highest dose often 38.3 µM), inactives show at the top dose activity change, negative = inhibition, hits mostly inhibitors; hit rate 0.28% among 200,000; also: % is scaled to controls: 0 for no effect and ±100 for the full control effect; nearly all actives have a fitted effect of over 60% in size
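Compound is pinned into ATP-containing buffer (10 uM ATP, imidazole pH 7.2, 7 mM MgCl2). Kinase-Glo luciferase reagent is then added. Light output is recorded following an 8-min room-temperature incubation.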
SMN2 splice enh = SMN2 splice variant enhancement; HEK293 SMN2-luciferase splicing reporter, luminescence, 30-36 h; Potency, µM (top dose mostly 46.1 µM), without a hit: at the highest dose activity change, positive = activation, usual class: activators; hit rate 2.8% among 210,000; AID 1458; also: % of control where 0% means no effect; nearly all actives have a fitted effect of over 55% in size
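qHTS luciferase splicing reporter: luminescence rises when SMN2 exon 7 is included in transfected HEK293 cells. Compound exposure lasted 30-36 h at 37C, with 4.5 mM final sodium butyrate as control, followed by a ONE-Glo read.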
ELG1 genotox = inducers of genotoxicity in HEK293T ELG1-luciferase cells; Potency, µM (titrated, usually from 46 µM), for the others: top-dose activity change, positive = activation, actives largely listed as activators; HEK293T ELG1-luciferase reporter, luminescence, 16 h; hit rate 1.3% among 330,000; also: % of control where 0% means no effect; nearly all actives have a fitted effect of over 60% in size
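Luminescence read-out: rising ELG1-luciferase signal, reflecting elevated ELG1 protein under genetic stress, flags genotoxic compounds. Cells were treated for 16 hr at 37 °C before ONE-Glo detection.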
FLuc modulator = counter-screen for miR-21 project: firefly luciferase inhibitors or activators; P08659; purified FLuc, Km substrates, luminescence inhibition; hit rate 6.9% among 360,000; Potency, µM (series often up to 57.5 µM), inactives show at the top dose activity change, negative = inhibition, hits mostly inhibitors;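 also: plate controls were vehicle for no effect and reference inhibitor for full effect; nearly all actives have a fitted effect of over 55% in size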
Target sequence (P08659 whole entry, looked up): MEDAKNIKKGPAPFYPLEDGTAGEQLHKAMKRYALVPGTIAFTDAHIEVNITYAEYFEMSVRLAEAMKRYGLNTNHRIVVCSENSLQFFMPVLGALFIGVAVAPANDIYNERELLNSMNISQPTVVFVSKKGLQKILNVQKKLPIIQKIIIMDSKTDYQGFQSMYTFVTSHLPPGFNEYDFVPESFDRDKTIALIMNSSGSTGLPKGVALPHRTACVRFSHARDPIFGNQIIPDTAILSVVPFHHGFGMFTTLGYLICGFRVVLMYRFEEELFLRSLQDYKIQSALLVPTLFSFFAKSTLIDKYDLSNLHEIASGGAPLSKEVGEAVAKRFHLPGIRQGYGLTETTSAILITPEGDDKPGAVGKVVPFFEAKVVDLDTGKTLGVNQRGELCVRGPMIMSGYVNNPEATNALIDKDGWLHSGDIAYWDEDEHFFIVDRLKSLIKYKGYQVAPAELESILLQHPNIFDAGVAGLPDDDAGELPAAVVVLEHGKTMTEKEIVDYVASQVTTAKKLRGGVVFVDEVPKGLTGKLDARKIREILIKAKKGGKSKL
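Purified P. pyralis luciferase (10nM final) with 10uM D-luciferin and 10uM ATP (Km levels) in 50mM Tris acetate pH 7.5, 10mM Mg acetate, 0.01% Tween-20, 0.05% BSA; qHTS 6-point titration, ~60 µM downward; luminescence read.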
Rab9 prom act = activates the Rab9 promoter. Huh7 Rab9 promoter-luciferase reporter, luminescence, 24 h. AID 485297. Potency, µM (titrated, usually from 9.22 µM), inactives show at the highest dose activation, negative = inhibition, most hits filed as activators. hit rate 2.8% among 320,000; also: % of control where 0% means no effect; nearly all actives have a fitted effect of over 60% in size
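Luciferase signal after 10 min detection reagent at ambient indicates Rab9 promoter upregulation; stably transfected Huh7 cells were treated 24 h with compound in DMSO at 37 °C, 5% CO2.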
NPC1 prom act = activators of NPC1 promoter. AID 485313. hit rate 2.4% among 320,000. Potency, µM (top dose mostly 9.22 µM), without a hit: at the top dose activation, usual class: activators. Huh7 NPC1 promoter luciferase reporter, 24 h; also: % of control where 0% means no effect; nearly all actives have a fitted effect of over 60% in size
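NPC1 promoter–luciferase Huh7 cells; 24 h compound; luminescence.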
Starred values were filed as active, the others as inactive; ? = inconclusive; / = no result given; [ ] = another dose, or the depositor's remark. Most compounds without a hit are left out; they make up all but 7.5% or so of the library. Calls follow the shape of the dose curve; as a rule, active = well fitted curve in the direction sought with a large enough effect; inconclusive = small, poorly fitted or top-dose-only effect, or another doubt; inactive = no such curve, though single readings can be large; an effect the other way counts as inactive or inconclusive. Potency is read from the fitted curve at half-maximal effect.

SMILES	Luc counter	SMN2 splice enh	ELG1 genotox	FLuc modulator	Rab9 prom act	NPC1 prom act
O=C(N/N=C/c1ccccc1F)c1csc2c1CCCC2	-4.7%	8.91µM*	?	2.69µM*	1.26µM*	1.12µM*
COc1cccc(-c2ccnc3c(-c4ccc(F)cc4)c(C)nn23)c1	/	14.8%	/	8.49µM*	/	/
Cc1cccc(NC(=O)/C(C#N)=C/c2ccc(Cl)cc2)n1	/	/	-3.3%	2.39µM*	-0.1%	1.0%
COc1ccc(-c2csc(Nc3cccc(C)n3)n2)cc1	/	/	4.61µM*	2.69µM*	0.891µM*	0.891µM*
C/C(N)=C(/C#N)C(=O)CSc1nnc(Nc2ccccc2C)s1	-1.8%	-5.8%	15.1%	?	20.1%	?
Cc1nc(-c2cc(-c3nc(-c4ccc(C(F)(F)F)cc4)no3)no2)cs1	/	/	-2.0%	3.4%	-0.2%	-3.2%
CC(C)NC(=O)c1cc(-c2cccs2)nc2ccccc12	/	/	-10.8%	-10.7%	0.0%	-2.5%
COc1ccccc1NC(=O)CSc1nccc(-c2ccco2)n1	/	/	2.4%	/	-1.0%	10.1%
Cc1onc(NC(=O)c2ccc(Cl)cc2Cl)c1Br	-1.8%	/	?	?	3.16µM*	?
Cc1cccc(C(=O)Nc2ccn(C)n2)c1	/	/	?	?	2.51µM*	?
COc1ccc(N=Nc2cc(C)ccc2O)cc1	/	/	3.66µM*	0.477µM*	0.398µM*	1.12µM*
CCOc1ccc(Oc2ccc(NS(=O)(=O)c3cc(C(=O)O)ccc3Cl)cc2)cc1	/	/	1.9%	0.9%	-2.4%	-4.0%
Cc1c(NC(=O)Cc2ccc(F)cc2)cccc1-c1nc2cccnc2s1	/	/	/	-1.2%	/	/
COc1ccccc1/C=N/NC(=O)c1cc2c(OC)c(OC)ccc2[nH]1	/	/	1.0%	13.5µM*	-2.0%	-8.6%
N/C(=N\N=C/c1ccc(Br)cc1)N/N=C\c1ccc(Br)cc1	-0.1%	-8.3%	2.1%	10.7µM*	?	1.3%
Clc1ccc(C2=Nc3cc(Cl)ccc3OC2)cc1	-0.6%	?	?	7.57µM*	?	?
O=C(Nc1ccc(C(=O)Oc2ccccc2)c(O)c1)c1ccccc1	-3.9%	-15.7%	0.8%	?	28.2%	11.5%
Cc1ccc2nc(SCC(=O)Nc3ccc(F)cc3F)nc(=O)n2c1	/	/	11.2%	3.2%	16.5%	1.3%
NC(=O)c1nc(C(=O)N2CCN(c3ccccc3)CC2)c2ccccc2n1	/	/	4.6%	-1.3%	-10.5%	-4.9%
Cc1cc2c(c(=O)n1-c1ccccc1)C1O[C@](c3ccsc3)(Cc3cc(C#N)ccc31)O2	/	/	/	1.4%[11.5 µM]	0.7%[1.84 µM]	0.5%[1.84 µM]
Fc1cc(Cl)c(OCc2noc(-c3ccsc3)n2)c(Cl)c1	/	/	7.3%	?	3.16µM*	?
COCCNS(=O)(=O)c1ccc(Cl)c(C(=O)NC2CCN(Cc3ccccc3)CC2)c1	/	/	-6.5%	-2.7%	-3.8%	-2.2%
CN1CCN(C(=O)CCCN2C(=O)/C(=C/c3ccc(Cl)cc3)SC2=S)CC1	/	/	-0.8%	-11.2%	-7.3%	-1.5%
Cc1cccc(C(=O)O/N=C(\N)c2ccccn2)c1	/	/	2.59µM*	0.269µM*	3.98µM*	1.58µM*
CC1=C(C)CC(C(=O)NCC(=O)c2ccccc2)C(C(=O)O)C1 (centres undefined)	-3.5%	17.2%	16.4µM*	15.1µM*	21.6%	3.8%
SMILES	Luc counter	SMN2 splice enh	ELG1 genotox	FLuc modulator	Rab9 prom act	NPC1 prom act
COc1ccc(C(=O)C2CCN(C(=O)Nc3ccc(C)cc3)CC2)cc1	/	/	-9.8%	4.78µM*	13.5%	9.8%
Clc1ccccc1OCCn1nnc2ccccc21	/	/	?	?	?	3.16µM*
O=C(c1cc(-c2cccc(O)c2)on1)N1CCCC1	/	/	7.3µM*	6.01µM*	?	?
O=c1oc2ccccc2cc1-c1cn2cc(Cc3cc(Cl)ccc3Cl)sc2n1	/	-2.3%	/	0.2%	/	/
O=C(N/N=C/c1ccccc1O)c1cccc(C(F)(F)F)c1	1.3%	-102.7%	?	?	-25.7%	-25.2%
Cc1ccc(-n2nc(C(=O)N3CCC(C)CC3)c(=O)n(C)c2=O)cc1	/	/	/	-0.8%	/	/
CC(C)Cc1cc(C(=O)Nc2c(F)cc(F)cc2Br)no1	4.1%	11.6%	?	?	2.5%	-5.7%
CC(=O)c1cccc(NC(=O)/C=C/c2ccc([N+](=O)[O-])s2)c1	8.7%	-81.8%	2.91µM*	-2.2%	-36.2%	-34.5%
CC1(C)S[C@@H]2[C@H](C(=O)O)N=C(Cc3ccccc3)N2[C@H]1C(=O)O	-3.6%[7.66 µM]	-15.5%[9.22 µM]	/	/	/	/
Cc1ccc2[nH]c3c(NCCN4CCOCC4)ncnc3c2c1	-4.5%	-31.6%	28.9%	?	6.9%	13.8%
CNC(=O)c1cc2ccccc2o1	-1.2%	22.0%	6.6%	-3.5%	-3.7%	0.5%
Cc1ccc(C)c(OCc2cc(C(=O)N3C[C@@H](C)O[C@@H](C)C3)no2)c1	/	/	?	6.01µM*	1.58µM*	2.24µM*
NNC(=O)c1cc(-c2cccs2)nc2ccccc12	/	/	-1.4%	-19.3%	-2.7%	-1.5%
O=c1[nH]c(C2CCCN(S(=O)(=O)c3ccccc3)C2)nc2c1nnn2Cc1ccccc1Br (centres undefined)	/	14.1%	4.9%	0.3%	0.3%	-0.3%
O=C(CN1C(=O)NC(c2ccccc2)(c2ccccc2)C1=O)NCC(=O)Nc1ccc(F)cc1	/	/	-0.1%	-0.1%	4.6%	-3.9%
COc1ccc(OCC(=O)Nc2ccc3c(c2)OCO3)cc1	/	/	21.9%	?	14.4%	10.5%
CC1=Nc2cc([N+](=O)[O-])ccc2NC(C)(C)C1	-8.8%	-14.6%	11.8%	-18.2%	5.1%	3.0%
C/C(=N\OC(=O)c1ccc(Cl)c(Cl)c1)c1sc(C)nc1C	2.0%	-9.7%	0.8%	5.36µM*	-1.8%	-1.0%
CC1CCN(C(=O)CSc2nc3ccccc3[nH]2)CC1	0.0%	15.8µM*	?	23.9µM*	3.16µM*	2.51µM*
COc1ccc(C2OC(=O)CC2C(=O)NCc2ccc(Cl)cc2)cc1OC (centres undefined)	1.0%	?	?	16.9µM*	?	?
COc1cccc(OC)c1NC(=O)C1CCCN1C(=O)Nc1ccccc1F (centres undefined)	/	/	2.6%	-1.9%	-4.9%	2.8%
NNC(=O)c1cc2sccc2s1	/	/	-2.0%	-10.3%	-4.3%	-0.4%
CC(=O)O[C@H]1C(=O)[C@@]2(C)C([C@H](OC(=O)c3ccccc3)[C@]3(O)C[C@H](OC(=O)[C@H](O)[C@@H](NC(=O)c4ccccc4)c4ccccc4)C(C)=C1C3(C)C)[C@]1(OC(C)=O)CO[C@@H]1C[C@@H]2O (some centres undefined)	-1.1%	-33.6%	/	/	-27.3%[46.1 µM]	-22.1%[46.1 µM]
COC(=O)COc1ccc2c(c1)O/C(=C\c1cccc([N+](=O)[O-])c1)C2=O	/	/	1.7%	-7.5%	7.1%	-2.9%
CC(NC(=O)c1ccc(NC(=O)c2nsc3ccccc23)cc1)c1ccccc1 (centres undefined)	/	/	/	3.01µM*	/	/
CCCCOc1ncnc2c1[nH]c1ccc(C)cc12	/	/	?	1.07µM*	?	?

Compound activity: PubChem, National Center for Advancing Translational Sciences (NCATS)
